IP6K1 inh: IP6K1 kinase inhibition. AID 1645851. IP6K1 kinase, ADP-Glo luminescence, 2 h; active compounds read low. hit rate 0.81% among 140,000. activity change, % (series mostly up to about 58 µM); in the data active means activity change below about -25%; further: on the % scale 0 is the no-effect control and ±100 the full control effect
Target sequence (Q92551 whole entry, looked up): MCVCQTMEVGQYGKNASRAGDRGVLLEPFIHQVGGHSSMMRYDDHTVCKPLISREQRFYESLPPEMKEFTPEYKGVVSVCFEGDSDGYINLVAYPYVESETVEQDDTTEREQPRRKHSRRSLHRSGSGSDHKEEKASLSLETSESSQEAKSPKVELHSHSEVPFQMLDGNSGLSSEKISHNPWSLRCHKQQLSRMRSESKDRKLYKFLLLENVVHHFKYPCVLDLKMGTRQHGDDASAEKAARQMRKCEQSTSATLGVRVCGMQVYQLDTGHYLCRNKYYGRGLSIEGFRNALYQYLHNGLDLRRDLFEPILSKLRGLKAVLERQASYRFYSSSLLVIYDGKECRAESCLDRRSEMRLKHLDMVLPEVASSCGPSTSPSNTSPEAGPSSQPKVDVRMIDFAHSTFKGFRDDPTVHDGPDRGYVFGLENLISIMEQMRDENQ
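ADP-Glo luminescence measures ADP made by human IP6K1 during a 2 h RT reaction with ATP/IP6 (mix at 1.3 mM/130 uM); top library doses 57.5 and 19.1 uM final.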
KDM5B inh: KDM5B demethylase inhibition; KDM5B demethylase, FDH-coupled NADH fluorescence (FDH is formaldehyde dehydrogenase); Potency, µM (titrated, usually from 57.7 µM), hits mostly inhibitors; hit rate 2.6% among 220,000; AID 1347165; active means well fitted inhibition curve with a large enough effect; inconclusive means small, poorly fitted or top-dose-only effect; inactive means no such curve, though single readings can be large or run the other way; further: potency means the concentration at half of the fitted maximal effect; 0% is about no effect; nearly all actives have a fitted effect of over 70% in size
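Compound dilutions met 200 nM (final) KDM5BΔAP for 10 min at room temperature before substrate addition. The substrate mix held 12.5 µM H3K4me3 with cofactors 25 µM α-ketoglutarate and 50 µM Fe²⁺. NADH signal gain over 30 min defined activity.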
The depositor's hits bear a star; i = inactive; ? = inconclusive; · = no result shown; ! = not active in a repeat. This is a sample that favours compounds with a hit; in the whole collection about 2.8% have one here.

SMILES	IP6K1 inh	KDM5B inh
CCOC(=O)c1c(NC(=O)CSc2ccccn2)sc2c1CCC2	·	i
O=[S+]1([O-])NC2(CCN(Cc3ccc(Cl)s3)CC2)COc2ccccc21	-8.8	70.8µM*
COc1ccc(OC)c(CNC(=O)C2(CCO)CCN(c3ncccn3)C2)c1 (stereo not drawn)	4.0	?
CCC1Oc2ccc(NC(=O)c3cccc(OC)c3)cc2CN(Cc2ccccc2)C1=O (stereo not drawn)	14.0	?
Cc1ccc(NC(=O)c2ccc(CN3CC[C@H](N(C)C)C3)c(C(F)(F)F)c2)cc1Nc1nccc(-c2cncnc2)n1	5.9	·
COc1ccc(CCNC(=O)c2cnn(-c3ccc(F)cc3)c2C2CCN(C(=O)OC(C)(C)C)CC2)c(OC)c1	-1.1	i
CC(C)c1noc(-c2ccn3c(CNC(=O)c4ccc(N(C)C)cc4)nnc3c2)n1	-11.9	22.4µM*
Cc1ccc(C(=O)NCc2nnc3c(-c4nc(C)no4)cccn23)cc1	10.6	28.2µM*
COc1ccc(CN(C)Cc2cccs2)cc1OCC(O)CN1CCN(C)CC1 (stereo not drawn)	18.1	i
O=C(NCc1cccnc1)c1nc(-c2ccc(Cl)cc2Cl)c2cnccn12	-13.6	?
COc1ncccc1-c1cnc2n[nH]c(-c3ccc(F)cc3C)c2n1	31.1	?
CN(Cc1ccc(C(F)(F)F)cc1)C(=O)C1CCN(C(=O)/C=C/c2ccccc2)CC1	·	i
COCCn1c(SCC(=O)c2cc(C)n(CC(F)(F)F)c2C)nnc1-c1ccc(Cl)cc1	·	i
Cc1cn2nc(C(=O)Nc3ccccc3C)cc2c(N(C)Cc2ccccc2)n1	-7.4	i
Cc1cnc(NC(=O)c2ccc3c(c2)OCCN(c2ccccc2)C3)s1	-10.3	28.2µM*
O=C(Cc1cccc(F)c1)NCc1nnc2c(-c3nc(C4CC4)no3)cccn12	13.3	31.6µM*
Cc1noc2c(-c3cccnc3NCc3cnccn3)cc(-c3ccccc3)nc12	10.4	31.6µM*
Cc1ccc(-c2cn3c(n2)CO[C@@H](CNC(=O)c2ccccc2)C3)cc1	14.9	31.6µM*
CCN(C(=O)c1cccc(C(=O)OC)c1)C12CC3CC(CC(C3)C1)C2	·	i
Cc1cccc(C)c1-c1nc(C(=O)N2CCC(C#N)CC2)n2ccccc12	-23.3	100µM*
O=C(NCCc1ccccc1)c1cc2n(n1)CC(c1ccc3c(c1)OCO3)OC2 (stereo not drawn)	7.7	?
Cn1cnc(C(=O)N2CC(c3nc(CCOCc4ccccc4)no3)C2)c1	15.3	·
O=C(NCc1ccccn1)[C@H]1CN(Cc2ccccc2)C[C@H]1C(=O)O	-0.1	i
CC(C)CN1CCN(C(=O)CCC[C@H]2NC[C@@H]3C[C@H]2CN(Cc2ccccc2)C3)CC1	-12.9	6.31µM*
O=C1CC(c2noc(-c3ccccc3)n2)CN1c1ccc(Cl)cc1 (stereo not drawn)	-2.5	i
SMILES	IP6K1 inh	KDM5B inh
COc1ccc(-c2cc(N3CCOCC3=O)c3cncn3c2)cc1OC	-12.3	?
Cc1ccc(NC(=O)CN(Cc2cccs2)CC2CCCO2)cc1 (stereo not drawn)	·	i
c1ccc(-c2nnc3ccc(-c4ccoc4)nn23)nc1	-16.9	31.6µM*
CCC(O)c1cc2n(n1)CCN(CC(=O)Nc1cnn(C)c1)C2 (stereo not drawn)	5.8	?
Cc1cccc(NC(=O)CSc2nc(-c3cccs3)cc(C(F)(F)F)c2C#N)c1	-13.2	?
Cc1ncc(NC(=O)c2ccc(CN3CCN(C)CC3)c(C(F)(F)F)c2)cc1Nc1nccc(-c2cccnc2)n1	1.9	·
CCC(CC)C(NC(=O)CNC(=O)C1CC1)c1cccs1 (stereo not drawn)	·	i
O=C(c1cc2ccccc2[nH]1)N1CCC2(C1)NC(=O)N(Cc1ccccc1)C2=O (stereo not drawn)	-5.8	i
COc1ccc(OC)c(NC(=O)C2(CCO)CCN(c3ncccn3)C2)c1 (stereo not drawn)	10.5	?
COc1ccc(CC(=O)N(C)C2CCc3nnc(C)n3CC2)cc1Cl (stereo not drawn)	4.9	20µM*
O=C(NCc1nnc2c(-c3nc(C4CC4)no3)cccn12)c1cccc(F)c1	-5.1	25.1µM*
Cc1cn2nc(C(=O)Nc3cccc(F)c3C)cc2c(N(C)Cc2ccccc2)n1	-14.5	28.2µM*
Cn1ccc2c(C(=O)NCc3cccnc3)nc(-c3ccncc3)cc21	21.7	i
CC(C)(C)OC(=O)N1CCC(NC(=O)c2nc(-c3ccccc3)c3ccccn23)CC1	-14.7	79.4µM*
CN(C)Cc1ccc2c(c1)c(OC(C)(C)C(=O)NCCN1CCOCC1)nn2Cc1ccccc1	-3.5	22.4µM*
COCCCN1C(=O)N(Cc2ccccc2)C(=O)C12CCN(Cc1cccs1)CC2	-4.1	?
O=C(O)Cn1cc(C(C(=O)O)N2CCN(Cc3ccncc3)CC2)c2cc(Br)ccc21 (stereo not drawn)	·	i
CCNc1c(NC(=O)Nc2ccc(OC)cc2)c(=O)oc2ccccc12	·	i
CNC(=O)c1cc2cc(-c3c(C)noc3C)nc(-c3ccccc3C)c2o1	5.2	35.5µM*
CC(C)c1ccccc1NC(=O)C=C1CCCCC1	·	i
CCOc1cc(S(=O)(=O)NCCO)ccc1Br	·	i
CCOc1ccc(/C=C/c2nc(C#N)c(N3CCN(C(=O)c4ccco4)CC3)o2)cc1	·	i
Cc1cc(Br)ccc1NC(=O)Cn1nc(C(N)=O)c2ccccc2c1=O	·	i
Cc1nnc(NC(=O)c2ccc3c(ccn3C)c2)s1	·	i
c1cc(CNCc2ccc3c(c2)OCO3)c2cc[nH]c2c1	·	i
SMILES	IP6K1 inh	KDM5B inh
CCc1cccc(NC(=O)c2n[nH]c(=O)c3ccccc23)c1	·	i
COCC(=O)N1CCN2C(=O)c3cc(-c4ccc(OC)cc4)ccc3NC(=O)[C@H]2C1	4.8	31.6µM*
CN1CCC(NC(=O)c2cc(-c3ccccc3Cl)nc3ccccc23)CC1	·	i
Cn1c(Cn2cccn2)nnc1C1CC(NC(=O)c2sccc2N)C1 (stereo not drawn)	3.1	15.8µM*!
CCCCCCn1c(SCCC(C)C)nc2c1c(=O)[nH]c(=O)n2C	·	i
Cc1c(C)c(C)c(C(=O)O)c(C)c1C	·	i
Cc1cc2cc(-c3c(C)noc3C)nc(Nc3ccc(F)cc3)c2o1	12.2	31.6µM*
COc1cc(CN2CCc3c(c(CN(C(C)=O)c4ccccc4)nn3C)C2)ccc1O	3.0	·
CN(c1cc(=O)c2ccnc(Nc3ccn(C)n3)c2o1)C1CCOCC1	-3.9	?
O=C(NCc1nnc2c(-c3nc(C4CC4)no3)cccn12)c1cccc(Cl)c1	15.7	28.2µM*
O=C(c1cc(-c2cccs2)[nH]n1)N1CCc2nc3cc[nH]n3c(=O)c2C1	0.0	?
Cc1nn2c(=O)cc(COC(=O)c3ccc(C(C)(C)C)cc3)nc2s1	13.0	i
COc1ccc(-c2noc(-c3nc(-c4cccnc4)no3)n2)cc1	0.0	35.5µM*
Cc1ccccc1-c1nc2cnccn2c1NCCC(=O)N(C)Cc1ccccc1	5.7	28.2µM*
O=C(c1noc2c1CCCC2)N1CCOc2ccc(CN3CCN(c4ccccn4)CC3)cc2C1	14.7	i
